# Inconclusive results are not listed. Calls of active or inactive are those of the source. The calls were made as follows: active = hit-call score of the fitted dose curve at least 0.9, where 1 is the maximum; inconclusive = response in the unintended direction; inactive = score below 0.9.
# Assays:
# [1] = target: Androgen receptor (Homo sapiens) (UniProt P10275); assay: ATG_AR_TRANS: Attagene TRANS-FACTORIAL HepG2 Assay for human Androgen Receptor (AR) (AID 2282973); settings: HepG2 Attagene TRANS-FACTORIAL AR reporter transcription
# Sequence of Androgen receptor (Homo sapiens) (P10275 whole entry, looked up, the tested form may be a part): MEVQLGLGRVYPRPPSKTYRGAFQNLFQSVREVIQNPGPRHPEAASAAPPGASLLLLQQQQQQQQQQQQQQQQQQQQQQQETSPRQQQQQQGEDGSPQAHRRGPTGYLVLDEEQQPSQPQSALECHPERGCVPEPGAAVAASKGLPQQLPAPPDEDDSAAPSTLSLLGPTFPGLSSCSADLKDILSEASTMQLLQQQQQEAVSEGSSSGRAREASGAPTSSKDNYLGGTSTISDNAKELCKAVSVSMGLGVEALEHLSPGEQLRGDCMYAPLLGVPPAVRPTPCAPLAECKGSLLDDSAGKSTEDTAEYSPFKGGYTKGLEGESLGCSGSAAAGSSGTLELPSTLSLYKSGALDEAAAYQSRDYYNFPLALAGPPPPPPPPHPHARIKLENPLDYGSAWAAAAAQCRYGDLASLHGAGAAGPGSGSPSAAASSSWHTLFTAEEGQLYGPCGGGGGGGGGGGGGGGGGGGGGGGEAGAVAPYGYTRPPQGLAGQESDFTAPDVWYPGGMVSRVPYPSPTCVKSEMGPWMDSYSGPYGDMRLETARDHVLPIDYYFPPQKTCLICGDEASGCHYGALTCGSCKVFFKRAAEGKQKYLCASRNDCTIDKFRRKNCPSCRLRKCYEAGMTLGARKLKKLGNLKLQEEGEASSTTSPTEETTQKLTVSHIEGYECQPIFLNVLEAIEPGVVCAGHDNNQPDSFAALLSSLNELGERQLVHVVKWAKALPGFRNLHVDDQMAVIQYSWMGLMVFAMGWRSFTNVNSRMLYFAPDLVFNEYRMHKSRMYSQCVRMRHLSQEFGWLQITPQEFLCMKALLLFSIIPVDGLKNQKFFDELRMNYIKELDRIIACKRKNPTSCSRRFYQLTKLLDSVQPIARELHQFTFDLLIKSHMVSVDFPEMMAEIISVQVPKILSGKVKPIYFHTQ
# In short: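 HepG2 cells transiently transfected with AR-Gal4 chimera and GAL4-UAS reporter units; chemical exposure 24 h. Reporter mRNA quantified by RT-PCR with fluorescent labelling and capillary electrophoresis; gain-of-signal fitted against DMSO.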
# [2] = target: human Acetylcholinesterase (AChE), ACHE (gene 43) (UniProt P22303); assay: NVS_ENZ_hAChE: NovaScreen (NVS) Enzymatic Assay for human Acetylcholinesterase (AChE) (AID 2283129)
# Sequence of human Acetylcholinesterase (AChE), ACHE (gene 43) (P22303 whole entry, looked up): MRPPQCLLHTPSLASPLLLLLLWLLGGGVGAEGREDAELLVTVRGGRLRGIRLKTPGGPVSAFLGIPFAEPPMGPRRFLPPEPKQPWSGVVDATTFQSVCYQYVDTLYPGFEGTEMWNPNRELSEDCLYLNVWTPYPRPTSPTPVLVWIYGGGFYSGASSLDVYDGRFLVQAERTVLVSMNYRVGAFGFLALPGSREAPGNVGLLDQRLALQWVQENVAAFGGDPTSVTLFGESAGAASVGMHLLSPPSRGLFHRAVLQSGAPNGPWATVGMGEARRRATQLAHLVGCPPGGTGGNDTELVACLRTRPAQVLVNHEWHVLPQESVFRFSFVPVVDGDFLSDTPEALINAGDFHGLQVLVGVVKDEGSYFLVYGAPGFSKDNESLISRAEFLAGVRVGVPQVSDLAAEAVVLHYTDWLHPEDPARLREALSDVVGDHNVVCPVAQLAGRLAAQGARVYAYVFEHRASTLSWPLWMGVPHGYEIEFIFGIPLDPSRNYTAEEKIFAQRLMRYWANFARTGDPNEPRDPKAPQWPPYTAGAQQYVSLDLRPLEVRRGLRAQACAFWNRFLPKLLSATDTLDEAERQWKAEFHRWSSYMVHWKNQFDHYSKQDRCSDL
# In short: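 Actives from a duplicate single-point screen (25 uM) were followed up in concentration series. Enzyme activity read by absorbance (colorimetric) 0.33 hour after dosing, cell-free, normalized to DMSO, with loss of signal scored.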
# [3] = target: human Raf-1 Proto-Oncogene, serine/threonine Kinase (RAF1), RAF1 (gene 5894) (UniProt P04049); assay: NVS_ENZ_hRAF1: NovaScreen (NVS) Enzymatic Assay for human Raf-1 Proto-Oncogene, serine/threonine Kinase (RAF1) (AID 2283216)
# Sequence of human Raf-1 Proto-Oncogene, serine/threonine Kinase (RAF1), RAF1 (gene 5894) (P04049 whole entry, looked up): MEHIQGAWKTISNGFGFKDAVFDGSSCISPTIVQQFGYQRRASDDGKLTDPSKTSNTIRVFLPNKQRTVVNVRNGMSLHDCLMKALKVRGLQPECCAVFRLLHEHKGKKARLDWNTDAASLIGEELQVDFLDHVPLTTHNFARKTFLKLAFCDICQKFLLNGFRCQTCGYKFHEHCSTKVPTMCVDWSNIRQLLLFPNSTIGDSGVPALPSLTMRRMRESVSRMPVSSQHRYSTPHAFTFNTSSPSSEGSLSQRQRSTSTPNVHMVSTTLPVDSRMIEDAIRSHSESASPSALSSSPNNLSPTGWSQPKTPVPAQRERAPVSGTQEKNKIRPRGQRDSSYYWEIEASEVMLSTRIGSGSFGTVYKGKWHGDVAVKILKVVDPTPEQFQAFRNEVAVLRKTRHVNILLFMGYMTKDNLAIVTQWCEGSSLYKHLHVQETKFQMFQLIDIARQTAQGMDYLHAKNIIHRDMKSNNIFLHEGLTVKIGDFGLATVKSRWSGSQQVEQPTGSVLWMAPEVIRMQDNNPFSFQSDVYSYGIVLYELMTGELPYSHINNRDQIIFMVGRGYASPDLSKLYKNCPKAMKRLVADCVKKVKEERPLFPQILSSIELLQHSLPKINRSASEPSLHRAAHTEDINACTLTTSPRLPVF
# In short: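 Single-point screening at 25 uM (duplicate), followed by singleton concentration-response to 50 uM maximum for chemicals exceeding threshold. Enzyme activity from fluorescent substrate-product mobility-shift separation after 1 h, relative to DMSO.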
# [4] = target: human Androgen Receptor (AR), AR (gene 367) (UniProt P10275); assay: ATG_hAR_XSP1: Attagene TRANS-FACTORIAL Multi-Species (XSP1) HepG2 Assay for human Androgen Receptor (AR) (AID 2283785)
# Sequence of human Androgen Receptor (AR), AR (gene 367) (P10275 whole entry, looked up): as the sequence (P10275 whole entry, looked up, the tested form may be a part) above
# Method: ATG_XSP1_multi-species_TRANS is a cell-based, multiplexed assay created by modifying the existing Attagene TRANS-FACTORIAL system to include a panel of nuclear receptors from some or all the following species: human (Homo sapiens), mouse (Mus musculus), frog (Xenopus laevis), zebrafish (Danio rerio), chicken (Gallus gallus), and turtle (Chrysemys picta). The ECOTOX-FACTORIAL format uses HepG2, a human liver cell line, with measurements taken at 24 hours after chemical dosing in a 24-well plate. Xsp1 included 3 nM 6-alpha-fluorotestosterone to partially stimulate the androgen receptor.ATG_hAR_XSP1 is one of 29 assay components measured or calculated from the ATG_XSP1_multi-species_TRANS assay. It is designed to make measurements of mRNA induction, a form of inducible reporter, as detected with fluorescence intensity signals by Reverse transcription polymerase chain reaction (RT-PCR) and Capillary electrophoresis technology.The assay endpoint ATG_hAR_XSP1 was analyzed in the positive analysis fitting direction relative to DMSO as the negative control and baseline of activity. […] Furthermore, this assay endpoint can be referred to as a primary readout, because this assay has produced multiple assay endpoints where this one serves a reporter gene function. […]
# [5] = target: human Fibroblast Growth Factor Receptor 1 (FGFR1), FGFR1 (gene 2260) (UniProt P11362); assay: NVS_ENZ_hFGFR1: NovaScreen (NVS) Enzymatic Assay for human Fibroblast Growth Factor Receptor 1 (FGFR1) (AID 2283159);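 as to AC50: hits lower the signal so potencies describe inhibitors of the kinase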
# Sequence of human Fibroblast Growth Factor Receptor 1 (FGFR1), FGFR1 (gene 2260) (P11362 whole entry, looked up): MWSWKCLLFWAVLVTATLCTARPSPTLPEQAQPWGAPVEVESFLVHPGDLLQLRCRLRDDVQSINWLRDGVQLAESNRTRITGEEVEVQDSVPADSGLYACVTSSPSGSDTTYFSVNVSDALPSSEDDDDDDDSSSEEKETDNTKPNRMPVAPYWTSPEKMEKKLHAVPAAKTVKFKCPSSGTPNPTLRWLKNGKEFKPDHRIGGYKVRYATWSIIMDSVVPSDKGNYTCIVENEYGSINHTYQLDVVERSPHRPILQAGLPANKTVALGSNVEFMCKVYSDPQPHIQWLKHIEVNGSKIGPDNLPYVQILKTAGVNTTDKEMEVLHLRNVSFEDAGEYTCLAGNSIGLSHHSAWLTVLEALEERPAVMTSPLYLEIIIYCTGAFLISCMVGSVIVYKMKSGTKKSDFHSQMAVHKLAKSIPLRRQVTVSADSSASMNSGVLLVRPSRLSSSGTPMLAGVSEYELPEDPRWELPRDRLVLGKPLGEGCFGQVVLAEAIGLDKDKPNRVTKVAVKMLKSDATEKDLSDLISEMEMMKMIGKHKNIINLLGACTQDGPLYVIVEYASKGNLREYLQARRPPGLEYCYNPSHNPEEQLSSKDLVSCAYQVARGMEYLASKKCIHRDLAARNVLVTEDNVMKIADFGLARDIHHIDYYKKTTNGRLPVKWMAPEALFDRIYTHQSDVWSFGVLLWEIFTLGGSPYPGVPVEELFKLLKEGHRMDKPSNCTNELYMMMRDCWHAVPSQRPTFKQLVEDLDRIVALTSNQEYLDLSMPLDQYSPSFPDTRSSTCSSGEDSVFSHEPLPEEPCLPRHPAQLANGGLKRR
# In short: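 Cell-free recombinant kinase with fluorescent substrate, product separated by electrophoretic mobility shift; read 1 hour after dosing, loss of signal relative to DMSO. Initial screen in duplicate at 25 uM, actives followed in concentration series.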
# [6] = target: human Protein Tyrosine Phosphatase Receptor Type C (PTPRC), PTPRC (gene 5788) (UniProt P08575); assay: NVS_ENZ_hPTPRC: NovaScreen (NVS) Enzymatic Assay for human Protein Tyrosine Phosphatase Receptor Type C (PTPRC) (AID 2283212)
# Sequence of human Protein Tyrosine Phosphatase Receptor Type C (PTPRC), PTPRC (gene 5788) (P08575 whole entry, looked up): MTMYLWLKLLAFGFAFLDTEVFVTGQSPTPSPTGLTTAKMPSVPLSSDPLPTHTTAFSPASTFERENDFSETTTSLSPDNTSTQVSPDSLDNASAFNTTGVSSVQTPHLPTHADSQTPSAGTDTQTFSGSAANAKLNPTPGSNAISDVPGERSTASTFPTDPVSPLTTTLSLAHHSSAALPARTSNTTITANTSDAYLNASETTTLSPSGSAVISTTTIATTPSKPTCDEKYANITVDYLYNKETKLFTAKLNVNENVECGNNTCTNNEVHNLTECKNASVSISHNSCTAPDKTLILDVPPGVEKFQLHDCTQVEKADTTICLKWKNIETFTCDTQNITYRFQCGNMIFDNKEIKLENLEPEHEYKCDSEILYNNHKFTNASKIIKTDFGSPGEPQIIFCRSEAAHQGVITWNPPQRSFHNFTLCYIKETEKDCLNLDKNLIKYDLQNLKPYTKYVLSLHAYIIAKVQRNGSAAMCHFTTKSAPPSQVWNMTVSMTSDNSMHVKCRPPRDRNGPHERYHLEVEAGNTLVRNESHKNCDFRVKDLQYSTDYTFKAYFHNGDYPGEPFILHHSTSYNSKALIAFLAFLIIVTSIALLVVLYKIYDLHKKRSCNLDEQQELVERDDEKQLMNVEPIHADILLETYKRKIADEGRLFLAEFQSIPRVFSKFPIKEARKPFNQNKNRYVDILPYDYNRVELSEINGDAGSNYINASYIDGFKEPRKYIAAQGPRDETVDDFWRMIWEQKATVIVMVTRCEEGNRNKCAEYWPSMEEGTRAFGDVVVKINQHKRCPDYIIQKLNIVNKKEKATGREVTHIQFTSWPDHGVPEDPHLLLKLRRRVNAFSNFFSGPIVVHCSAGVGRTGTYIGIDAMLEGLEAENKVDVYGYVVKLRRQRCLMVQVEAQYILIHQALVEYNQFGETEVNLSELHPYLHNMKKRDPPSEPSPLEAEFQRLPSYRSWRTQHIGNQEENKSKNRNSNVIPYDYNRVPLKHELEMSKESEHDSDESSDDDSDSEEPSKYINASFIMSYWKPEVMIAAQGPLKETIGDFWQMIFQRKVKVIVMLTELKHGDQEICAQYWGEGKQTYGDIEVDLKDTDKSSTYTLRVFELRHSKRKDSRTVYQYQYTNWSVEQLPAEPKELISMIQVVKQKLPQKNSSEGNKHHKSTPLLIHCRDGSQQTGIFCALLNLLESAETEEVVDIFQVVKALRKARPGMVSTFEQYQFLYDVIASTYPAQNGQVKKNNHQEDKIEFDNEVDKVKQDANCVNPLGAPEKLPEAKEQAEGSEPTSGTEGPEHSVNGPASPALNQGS
# In short: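 Absorbance-based phosphatase activity of human PTPRC protein extracted from yeast was measured 1 h post-dosing. Compounds first tested at 25 uM in duplicate, then those passing threshold in singleton concentration series to 50 uM.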
# [7] = tested on: rat Monoamine Oxidase, MAO-A, Central (MAOAC), gene 29253; assay: NVS_ENZ_rMAOAC: NovaScreen (NVS) Enzymatic Assay for rat Monoamine Oxidase, MAO-A, Central (MAOAC) (AID 2283243);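 also: potency refers to inhibition seen as signal drop below DMSO baseline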
# In short: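 Scintillation read-out of MAO-A activity in rat brain lysate, 1.5 h post-dosing. Primary single-concentration screen: 25 uM, duplicate; actives re-tested in concentration series. DMSO = negative control/baseline.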
# [8] = target: rat CYP1A2, Cyp1a2 (gene 24297) (UniProt P04799); assay: NVS_ADME_rCYP1A2: NovaScreen (NVS) CYP450-related Enzyme Activity (ADME) Assay for rat CYP1A2 (AID 2283115)
# Sequence of rat CYP1A2, Cyp1a2 (gene 24297) (P04799 whole entry, looked up): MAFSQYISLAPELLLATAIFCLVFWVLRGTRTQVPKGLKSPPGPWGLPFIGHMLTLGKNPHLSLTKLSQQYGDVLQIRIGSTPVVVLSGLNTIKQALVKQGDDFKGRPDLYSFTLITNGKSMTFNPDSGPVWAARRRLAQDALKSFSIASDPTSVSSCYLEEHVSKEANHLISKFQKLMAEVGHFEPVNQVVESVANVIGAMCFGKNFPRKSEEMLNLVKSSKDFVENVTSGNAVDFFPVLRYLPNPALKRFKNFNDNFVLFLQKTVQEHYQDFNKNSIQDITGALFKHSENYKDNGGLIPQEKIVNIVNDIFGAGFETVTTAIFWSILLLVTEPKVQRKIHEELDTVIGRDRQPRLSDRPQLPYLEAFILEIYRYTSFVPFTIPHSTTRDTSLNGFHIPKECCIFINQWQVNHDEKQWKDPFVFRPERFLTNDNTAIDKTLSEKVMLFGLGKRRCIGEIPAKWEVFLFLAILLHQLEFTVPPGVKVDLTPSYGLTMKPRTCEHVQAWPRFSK
# In short: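 Primary testing ran in duplicate at 10 uM, with actives re-tested across concentration series. Fluorescence intensity from substrate turnover by recombinant protein, measured 1 hour post-dosing, with signal loss scored against acetonitrile vehicle.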
# [9] = target: human Aurora Kinase A - serine/threonine-protein Kinase 6 (AurA), AURKA (gene 6790) (UniProt O14965); assay: NVS_ENZ_hAurA: NovaScreen (NVS) Enzymatic Assay for human Aurora Kinase A - serine/threonine-protein Kinase 6 (AurA) (AID 2283142)
# In short: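 Recombinant human AurA activity read by fluorescence after mobility-shift separation of product from substrate; 1 hour incubation. Chemicals first run in duplicate at 25 uM, then concentration series to 50 uM if over threshold; fitted relative to DMSO.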
# [10] = target: human Ephrin type-A Receptor 2 (EphA2), EPHA2 (gene 1969) (UniProt P29317); assay: NVS_ENZ_hEphA2: NovaScreen (NVS) Enzymatic Assay for human Ephrin type-A Receptor 2 (EphA2) (AID 2283155)
# In short: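 Enzyme activity of recombinant EphA2 read by fluorescence after mobility-shift separation, 1 h after dosing. Chemicals first tested at 25 uM (duplicate); those passing threshold run as concentration series, top 50 uM, single replicate, relative to DMSO.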
# PPP2CA (gene 5515) = PPP2CA (gene 5515) (UniProt P67775); assay: NVS_ENZ_hPPP2CA: NovaScreen (NVS) Enzymatic Assay for human Protein Phosphatase 2 Aatalytic subunit Alpha (PPP2CA) (AID 2283199)
# In short: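 Cell-free phosphatase activity: fluorescent substrate turnover by recombinant human enzyme, resolved by mobility shift at 1.33 h. Compounds passing the 25 uM duplicate primary screen were rerun in singleton series with a 50 uM top concentration.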
# [11] = tested on: rat Monoamine Oxidase, MAO-A, Peripheral (MAOAP), gene 29253; assay: NVS_ENZ_rMAOAP: NovaScreen (NVS) Enzymatic Assay for rat Monoamine Oxidase, MAO-A, Peripheral (MAOAP) (AID 2283237)
# In short: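 Scintillation counting tracked MAO-A activity in a cell-free rat liver mitochondrial membrane prep, read 1.17 hours after compound addition. Single-point duplicate testing at 25 uM preceded concentration-response follow-up; activity was fitted relative to DMSO.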
# [12] = target: rat Neurotensin Receptor (NTS), Ntsr1 (gene 366274) (UniProt P20789); assay: NVS_GPCR_rNTS: NovaScreen (NVS) G Protein-Coupled Receptor Assay for rat Neurotensin Receptor (NTS) (AID 2283308)
# In short: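 Single-point duplicates at 25 uM, then concentration series to 50 uM max for hits, measured radioligand displacement on rat forebrain membrane preparations. Bound label counted by filtration scintillation at 1 h; signal loss relative to DMSO fitted.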
# [13] = target: rat Monoamine Oxidase, MAO-B, Central (MAOBC), Maob (gene 25750) (UniProt P19643); assay: NVS_ENZ_rMAOBC: NovaScreen (NVS) Enzymatic Assay for rat Monoamine Oxidase, MAO-B, Central (MAOBC) (AID 2283238)
# In short: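 Cell-free radiometric assay, rat brain lysate. Read-out: scintillation counts, 1.17 h post-dosing. Screen 25 uM in duplicate; actives (e.g. ≥30% inhibition) then singleton concentration-response, max 50 uM. Activity loss fitted relative to DMSO.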
# [14] = target: Voltage-dependent N-type calcium channel subunit alpha-1B (Rattus norvegicus) (UniProt Q02294); assay: NVS_IC_rCaChN: NovaScreen (NVS) Ion Channel Assay for rat Calcium Channel, Type N (CaChN) (AID 2283317)
smiles,measurement,setting,value
CC[C@H](c1ccc(O)cc1)[C@@H](CC)c1ccc(O)cc1,outcome,[1],inactive
same,AC50,[2],4.88 µM (active)
same,AC50,[3],38.5 µM (active)
same,outcome,[4],inactive
CCOc1ccc2c(c1)C(C)=CC(C)(C)N2,outcome,[1],inactive
same,outcome,[5],inactive
same,AC50,[6],8.36 µM (active)
same,AC50,[7],16.6 µM (active)
c1ccc2c(c1)c1cccc3ccc4cccc2c4c31,outcome,[1],inactive
same,outcome,[8],inactive
CCCCCCCCN(C)CCCCCCCC,outcome,[1],inactive
same,AC50,[5],36.1 µM (active)
c1ccc2[nH]c(-c3cscn3)nc2c1,outcome,[1],inactive
same,outcome,[8],inactive
same,AC50,[9],17 µM (active)
same,outcome,[10],inactive
same,outcome,PPP2CA (gene 5515),inactive
same,outcome,[11],inactive
same,outcome,[7],inactive
same,outcome,[12],inactive
O=C(O)c1cccc(N(Cc2cccnc2)c2ccc(OC(F)F)c(OC(F)F)c2)c1,outcome,[1],inactive
same,AC50,[2],8.26 µM (active)
same,outcome,[3],inactive
same,outcome,[13],inactive
same,outcome,[14],inactive
